Results filed as inconclusive are left out. A number with no mark means an inactive call. Calls of active or inactive are those of the source. The call rests on the fitted dose curve; in most records, active means well fitted activation curve with a large enough effect in the repeat runs; inconclusive means weak or mixed curves; inactive means flat fitted curve, though single readings scatter.
Assay: Caspase-3/7 induction in HepG2 cells by small molecules, qHTS assay (AID 1346978); further: nearly all actives have a fitted effect of over 15% in size
Details: HepG2 caspase-3/7 activation, Caspase-Glo luminescence, 17 h; series mostly up to 92.4 µM; caspase activation: at the top concentration
How it was run: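 Caspase-3/7 induction was measured by Caspase-Glo 3/7 luminescence (30 min, room temperature) after a 17 hr compound exposure of wild-type HepG2 cells seeded at 2,000 per well and pre-incubated 5 hr.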
On the % scale 0 is the no-effect control and ±100 the full control effect; potency means the concentration at half of the fitted maximal effect.

Q: Which “caspase activation” value does the source give for `O=C1C[C@@H]2OCC=C3CN4CC[C@]56c7ccccc7N1[C@H]5[C@H]2[C@H]3C[C@H]46` here?
A: Its value is 0.566% [at 42.5 µM].

Q: With `CCCC[N+]1(C)CCCC1` (tested in a mixture with another compound) as the compound, how does the “caspase activation” value read?
A: The value was -3.3%.

Q: For `Cc1ccccc1OP(=O)(Oc1ccccc1C)Oc1ccccc1C`, which “caspase activation” value is on record?
A: Its value is 1.35%.

Q: Which “caspase activation” value does the source give for `CC(C)(C)c1ccc(OP(=O)(Oc2ccccc2)Oc2ccccc2)cc1` here?
A: Its value is -2.05%.

Q: Which “caspase activation” value does the source give for `C[C@]12Cc3cn[nH]c3C[C@@H]1CC[C@@H]1[C@@H]2CC[C@@]2(C)[C@H]1CC[C@]2(C)O` here?
A: Its value is 1.73% [at 42.5 µM].

Q: Which “caspase activation” value does the source give for `CCOP(=S)(NC(C)C)Oc1ccccc1C(=O)OC(C)C` (configuration not stated) here?
A: Its value is 9.6%.

Q: Which “caspase activation” value does the source give for `Cc1cc(C2CC2)nc(Nc2ccccc2)n1` here?
A: The value was -1.19%.

Q: With `CC1=C2C[C@H]3[C@@H](CC=C4C[C@@H](O)CC[C@@]43C)[C@@H]2CC[C@]12O[C@@H]1C[C@H](C)CN[C@H]1[C@H]2C` as the compound, how does the “caspase activation” value read?
A: The value was 7.9% [at 42.5 µM].

Q: With `Cc1ccc2cc3c(ccc4ccccc43)c3c2c1CC3` as the compound, how does the Potency read?
A: Its Potency is 6.13 µM (active).

Q: For `CN1C2CCC(C)(C)C1CC(OC(=O)C(O)(c1cccs1)c1cccs1)C2` (configuration not stated), which “caspase activation” value is on record?
A: The value was -2.29% [at 42.5 µM].

Q: Which “caspase activation” value does the source give for `COP(=O)(OC)Oc1ccc([N+](=O)[O-])cc1` here?
A: The value was -0.754%.

Q: Which “caspase activation” value does the source give for `CCN(CC)CCc1c[nH]c2ccccc12` here?
A: Its value is 3.44%.

Q: With `C#CCC1=C(C)C(OC(=O)C2C(C=C(C)C)C2(C)C)CC1=O` (configuration not stated) as the compound, how does the “caspase activation” value read?
A: Its value is -2.01%.

Q: For `CN1CCc2cc(Cl)c(O)cc2[C@H]2c3ccccc3CC[C@@H]21`, which “caspase activation” value is on record?
A: Its value is 1.31% [at 42.5 µM].

Q: For `CSC1=N[C@@](C)(c2ccccc2)C(=O)N1Nc1ccccc1`, which “caspase activation” value is on record?
A: Its value is -3.01%.

Q: For `O=[N+]([O-])c1cccc2cccc([N+](=O)[O-])c12`, which “caspase activation” value is on record?
A: Its value is -0.221%.

Q: With `Oc1ccc([C@H]2CNCc3c2ccc(O)c3O)cc1O` as the compound, how does the “caspase activation” value read?
A: Its value is -1.25% [at 42.5 µM].

Q: Which “caspase activation” value does the source give for `CO/N=C(\C(=O)OC)c1ccccc1CO/N=C(\C)c1cccc(C(F)(F)F)c1` here?
A: Its value is -6.02%.

Q: For `CCOP(=O)(Sc1ccccc1)Sc1ccccc1`, which “caspase activation” value is on record?
A: The value was -0.713%.

Q: With `FC(F)C(F)(F)OCC(Cn1cncn1)c1ccc(Cl)cc1Cl` (configuration not stated) as the compound, how does the “caspase activation” value read?
A: The value was 9.84%.

Q: For `COc1ccc2[nH]cc(CCN(C(C)C)C(C)C)c2c1`, which “caspase activation” value is on record?
A: Its value is -1.51%.

Q: For `O=[N+]([O-])[O-].[Tl+]`, which “caspase activation” value is on record?
A: The value was 4.04%.

Q: For `C[C@H]1[C@H](c2ccc(Cl)cc2)SC(=O)N1C(=O)NC1CCCCC1`, which “caspase activation” value is on record?
A: The value was -4.01%.

Q: With `CCOP(=O)(OCC)Oc1nc(Cl)c(Cl)cc1Cl` as the compound, how does the “caspase activation” value read?
A: Its value is -2.61%.

Q: With `c1ccc(Nc2ccc(Nc3ccccc3)cc2)cc1` as the compound, how does the “caspase activation” value read?
A: Its value is -3.45%.

Q: With `c1csc(-c2ccc(-c3cccs3)s2)c1` as the compound, how does the “caspase activation” value read?
A: The value was -4.11%.

Q: Which “caspase activation” value does the source give for `Nc1ccc(N=Nc2ccccc2)cc1` here?
A: The value was -12.9%.

Q: For `Clc1ccc(C(c2ccc(Cl)cc2)C(Cl)Cl)cc1`, which “caspase activation” value is on record?
A: The value was 4.58%.

Q: For `CCN(CC)Cc1nccn1-c1ccc([N+](=O)[O-])cc1C(=O)c1ccccc1Cl`, which “caspase activation” value is on record?
A: The value was 0.928% [at 42.5 µM].

Q: Which “caspase activation” value does the source give for `C=Cc1cccc(CCl)c1` here?
A: The value was 0.88% [at 240 µM].

Q: With `Oc1ccc2[nH]cc(CCCCN3CC=C(c4ccccc4)CC3)c2c1` as the compound, how does the “caspase activation” value read?
A: The value was 1.84% [at 42.5 µM].

Q: For `S=C=NCCc1ccccc1`, which “caspase activation” value is on record?
A: Its value is 8.11%.

Q: With `N#Cc1c[nH]cc1-c1cccc2c1OC(F)(F)O2` as the compound, how does the Potency read?
A: Its Potency is 12.2 µM (active).

Q: For `c1ccc(N=NNc2ccccc2)cc1`, which “caspase activation” value is on record?
A: Its value is -5.16%.

Q: Which “caspase activation” value does the source give for `CN1CCc2cc3c(cc2C1O)OCO3` (configuration not stated) here?
A: Its value is -0.994%.

Q: Which Potency does the source give for `O=C1C(Cl)=C(Cl)C(=O)C(Cl)=C1Cl` here?
A: The Potency was “inactive”.

Q: With `ClC1=C(Cl)[C@]2(Cl)[C@@H]3[C@H]4C[C@H]([C@@H]5O[C@H]45)[C@@H]3[C@@]1(Cl)C2(Cl)Cl` as the compound, how does the “caspase activation” value read?
A: Its value is 0.218%.

— PubChem BioAssay (Tox21)
